Data taken from PubChem BioAssay AID1490 (National Center for Advancing Translational Sciences (NCATS), 2009).
Where “and” joins values, the source holds several entries; their conditions need not be identical. Equal values may be shown once. Hit rate of the full screen: of about 310,000 compounds, about 11,000 (3.5%) were called active. About 4% were inconclusive and are not listed. The call rests on the fitted dose curve; in most records, active means well fitted inhibition curve with a large enough effect; inconclusive means small, poorly fitted or top-dose-only effect, or another doubt; inactive means no such curve, though single readings can be large or run the other way. For the sample, actives were picked, then their nearest neighbours and some compounds at random.

Biological target: 4'-phosphopantetheinyl transferase ffp (Bacillus subtilis) (UniProt Q9F4F7)
Assay: qHTS Assay for Inhibitors of Bacillus subtilis Sfp phosphopantetheinyl transferase (PPTase);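 further: the enzyme is Sfp with the accession as filed and its product quenches rhodamine fluorescence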;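 on Largest response in the series, negative = inhibition: 0% = enzyme reaction without inhibitor and -100% = no enzyme wells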
Details: Biochemical Sfp PPTase activity
Method in brief: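 Compounds were incubated with enzyme (final 15 nM) for 15 min at room temperature before substrate addition started the reaction. Fluorescence at 525 nm excitation, 598 nm emission was recorded immediately and after 30 minutes.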
Potency means the concentration at half of the fitted maximal effect.

Largest response in the series, negative = inhibition, inactive:
CCOc1ccc(CN2CCN(CCCc3ccccc3)C(CCO)C2)cc1 (stereo not drawn) 7.43%
COC(=O)C1=C(C)N(c2ccc(Br)cc2)C(=O)/C1=C\c1ccco1 -29.4%
COc1ccc(-c2nc3c(s2)CCc2onc(-c4ccc(OC)cc4)c2-3)cc1 4.62%
COc1ccc(CCn2c(=N)c(C(=O)NCc3ccco3)cc3c(=O)n4cccc(C)c4nc32)cc1 -13.5%
O=C(Cc1ccc(Cl)cc1)NC(=S)Nc1ccccc1O 12.4%
Cc1cc(C(F)F)nn1CC(=O)NC1CCCCCC1 15.4%
Cc1nnc(NCCO)c2ccccc12 13.5%
CCOc1ccc(C(c2c(C)[nH][nH]c2=O)c2c(C)[nH][nH]c2=O)cc1OCC 2.34%
COC(=O)C(C(=O)OC)[C@@H]1CCCC(=O)C1 -0.107%
O=C(Nc1cccc(-c2nc3ccccc3[nH]2)c1)c1ccc(C(=O)Nc2cccc(-c3nc4ccccc4[nH]3)c2)cc1 -19.4%
CC(Sc1nnc2c(n1)C1CCC2(C)C1(C)C)C(=O)Nc1ccccc1 (stereo not drawn) 6.3%
CN(Cc1ccco1)c1cc(-c2ccccc2C(F)(F)F)ncn1 -8.82%
CN(C)C(=O)c1ccc(NC(=O)c2ccccc2-c2ccccc2)cc1 -2.24%
O=C(CN(C(=O)c1csnn1)c1cccc(Cl)c1)NC1CCCC1 5.89%
Cc1ccccc1CN1C(=O)c2ccccc2Sc2ccc(C(=O)NCCCN3CCOCC3)cc21 -13.2%
Cc1csc(-c2nc3ccccc3n2C)n1 -0.542%
CCc1ccnc(NC(=O)Nc2ccc(OCc3ccccc3)cc2)c1 -0.979%
C#CCC(C(=O)OC)(C(=O)OC)C(C[N+](=O)[O-])c1ccccc1 (stereo not drawn) -5.44%
CCC(C)NC(=O)C1c2ccccc2Oc2ccccc21 (stereo not drawn) 5.93%
CCOc1ccc(CN(C)C(=O)c2ccc(=O)[nH]c2)cc1 8.69%
Cc1cccc(C(=O)Nc2ccc(C(=O)N/N=C/c3cccc(C)n3)cc2)c1 -3.6%
O=C(NCc1ccc(Cl)cc1)NCc1ccc(Cl)cc1 -3.32%
CCC(C(=O)NCCC(C)C)N(Cc1ccccc1Cl)C(=O)c1snc(C(N)=O)c1N (stereo not drawn) 7.3%
C/C=C(/C)C(=O)Nc1cccc(C2=NOC3(C2)C[C@@H](C(N)=O)N(C(=O)C2(C)CC2)C3)c1 (stereo partly drawn) -3.68%
CC/C=C/C(=O)N1CC2(CC(c3cccc(NC(=O)CC)c3)=NO2)C[C@H]1C(N)=O (stereo partly drawn) -8.44%
Nc1nonc1-n1nnc(C(=O)N/N=C\c2ccncc2)c1CN1CCCCC1 21.3%
CC(=O)c1ccc(N2CCN(C(=O)C3CCN(S(=O)(=O)c4ccc5c(c4)CC(C)N5C(=O)C4CC4)CC3)CC2)cc1 (stereo not drawn) -0.0372%
CC1C(=O)C(C)C(c2ccc(O)cc2)NC1c1ccc(O)cc1 (stereo not drawn) 4.83%
COc1c(O)c2c(=O)cc(OC)c3c4c(OC)cc(=O)c5c(O)c(OC)c6c(c(c1C[C@@](C)(O)[C@H]6C(C)=O)c23)c54 -14.1%
CN(C(=O)COC(=O)c1nc(Cl)ccc1Cl)C1CCS(=O)(=O)C1 (stereo not drawn) 11%
Cn1nccc1C(=O)NC1CCCc2c1cnn2-c1ccc(F)cc1F (stereo not drawn) 12.2%
Cc1cccc(N2C(=O)CC(SC(N)=Nc3ccccc3)C2=O)c1 (stereo not drawn) 10.8%
C/C(=N/NC(=O)c1ccncc1)c1ccc2c(c1)OCO2 4.66%
Cc1ccc(S(=O)(=O)N(C)C)cc1NC(=O)c1ccccc1Br 14%
COc1ccc(OC)c(CCNC(=O)c2nn(C)c3c2CS(=O)(=O)c2ccccc2-3)c1 15.7%
CCN1C(=NCCc2cccnc2)N[C@@H](c2ccccc2)C(C(=O)OC)=C1C 4.98% and 1.06%
Cc1cccc(C(=O)OC(C)CN2CCCC2)c1 (stereo not drawn) 6.65%
COc1ccc(N2CCN(C(=O)c3ccc(N4CCCCS4(=O)=O)cc3)CC2)cc1 1.49%
COc1ccc(C(CCN2CCOCC2)c2c(OC)cc(OC)c3c2OC(=O)CC3c2ccc(OC)cc2)cc1 (stereo not drawn) -11.3%
Cc1ccc(S(=O)(=O)N/N=C\c2cc3c(cc2[N+](=O)[O-])OCO3)cc1 -17.6%
CCN(CC(=O)NCc1cccs1)C(=O)c1cccc(S(=O)(=O)Nc2ccccc2OC)c1 9.95%
COc1cc(C2C3=C(CCCC3=O)OC3=C2C(=O)CCC3)ccc1OCC(=O)Nc1ccccc1 -3.15%
CC(C)c1nc(CNC(=O)CC2C(=O)NCCN2Cc2cccc(F)c2F)cs1 (stereo not drawn) 7.23%
COC(=O)c1cc(NC(=O)c2cccnc2)ccc1N1CCOCC1 9.31%
Cn1c(SCC(=O)Nc2ccc(Br)cc2F)nnc1-c1ccco1 1.27%
Cc1cnc(C(=O)OCc2c(C)cc(C(C)(C)C)cc2C)cn1 -9.1%
CCCc1cc(-c2n[nH]c(=S)n2CC)c2ccccc2n1 -1.53%

Potency, active:
CCOC(=O)C(=O)C1C(=O)Nc2ccccc21 (stereo not drawn) 25.1 µM
COc1ccc(-c2cc3nc(C)c(CCC(=O)NC(C)CCc4ccco4)c(C)n3n2)c(OC)c1 (stereo not drawn) 79.4 µM
CCCOc1ccc(C2c3c(oc4cc(C)c(C)cc4c3=O)C(=O)N2CCCN2CCOCC2)cc1 (stereo not drawn) 50.1 µM
N=c1n(CCc2ccccc2)c2ccccc2n1Cc1ccccc1F 50.1 µM
COC(=O)C1=C(C)NC2=C(C(=O)c3ccccc32)C1c1ccc(-c2ccc(C(=O)O)cc2)o1 (stereo not drawn) 14.1 µM
Cc1ccnc(-n2sc3ccccc3c2=O)n1 2.51 µM
CCOC(=O)c1sc(=S)n(-c2cccc(OC)c2)c1N 39.8 µM
Cn1c(Cn2nnc3ccccc32)nnc1SCC(=O)c1ccccc1F 50.1 µM
O=C(O)c1n[nH]nc1-c1ccccc1 70.8 µM
O=C(N/N=C/c1ccccn1)c1cccnc1 2 µM
Cc1ccc(SC(CC(=O)c2ccc(C(C)(C)C)cc2)C(=O)O)cc1 (stereo not drawn) 28.2 µM
